The source of these data is PubChem BioAssay AID651821 (The Scripps Research Institute Molecular Screening Center, 2012).

Where “and” joins values, the source holds several entries; their conditions need not be identical. Equal values may be shown once. Hit rate of the full screen: of about 370,000 compounds, about 4,700 (1.3%) were called active.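 The calls were made as follows: active = inhibition above the plate cutoff, the mean of all test compounds on that plate plus 3 SD (cut at about 35% in these data); inactive = the rest.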 The list comes from a sample in which actives are over-represented; it also holds similar structures and randomly drawn compounds. A structure can be active in one record and inactive in another.

This experiment in a line: small molecules binding CAG repeat RNA – biochemical, fluorescence, primary screen (AID 651821).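 Also: 0% = DMSO alone and 100% = 100 µM mitoxantrone as full dye displacement; higher means more dye released from RNA so lower well fluorescence.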 As to conditions: r(CAG) RNA repeat, TO-PRO-1 dye displacement fluorescence; at 3 µM; stronger effect = higher value.
In the case of `Cc1ccc(S(=O)(=O)NCCC(c2ccccc2)c2ccccc2)cc1C(=O)O`, the inhibition is 42.4% (active). Turning to `Cc1cccc(N=Nc2c(O)[nH]c3ccc(F)cc23)c1`, the inhibition is 17.5% (inactive). For `CSc1ccc(/C=N/N2CCN(Cc3ccccc3Cl)CC2)cc1`, the inhibition is -3.03% (inactive). Next, `COC[C@@H]1CCCN1c1ccc2c(c1)O[C@H](C)CCN(C1CC1)S2(=O)=O`: 0.67% (inactive); `CCOC(=O)C1=CC[C@@H](c2ccccc2)N(S(=O)(=O)c2ccc(C)cc2)[C@H]1c1cccc(OC)c1`: 7.08% (inactive).

As for `COc1ccccc1C(=O)CSc1nnc(-c2ccccn2)n1-c1ccccc1`, the inhibition is 5.14% (inactive). As to `O=C(Nc1cc(S(=O)(=O)Nc2ccc(Cl)cc2)ccc1O)c1ccc(F)cc1F`, the inhibition is 22.4% (inactive). In the case of `Cc1cccc(NC(=O)c2cc3c(C)nn(-c4ccccc4)c3s2)c1`, the inhibition was 11.1% (inactive).

Regarding `O=C(NCC1COc2ccccc2O1)c1ccc(NC(=O)c2cc(F)ccc2F)cc1` (stereo unspecified), the inhibition was 4.71% (inactive). As for `CN(C)S(=O)(=O)c1cccc(-c2nn(-c3ccccc3)cc2/C=C2\SC(=S)N(CC(=O)O)C2=O)c1`, the inhibition is 63.9% (active).

`Cc1ccc([C@@H]2CC(=O)[C@@H]3CN(S(=O)(=O)c4ccc(C)cc4)[C@H](c4ccccc4F)C[C@@H]3N2S(=O)(=O)c2ccc(Cl)cc2)cc1`: the inhibition was 9.69% (inactive). Consider `O=C(NNC(=S)NC(=O)c1cn(-c2ccccc2)nc1-c1ccccc1)c1ccncc1`, for which the inhibition is 42.5% (active). As to `O=[N+]([O-])c1cc(Br)c(O)c(/C=N/Nc2nc3ccccc3s2)c1`, the inhibition was 64.1% (active). On to `COc1ccc(C2CC=C(C(=O)O)C(c3ccccc3F)N2S(=O)(=O)c2ccc(C)cc2)cc1OC` (stereo unspecified), for which the inhibition is 24.2% (inactive). Next, `O=S1(=O)c2ccc(Br)cc2OC[C@@H](Cc2ccccc2)N1Cc1cn(Cc2ccco2)nn1`: 4.58% (inactive); `COc1ccccc1CCNC(=O)C1CCN(C(=O)/C=C/c2ccccc2)CC1`: -7.33% (inactive); `COc1ccc(-c2csc3ncnc(N4CCN(S(=O)(=O)c5cccc(F)c5)CC4)c23)cc1`: 3.79% (inactive). On to `COCCCNC(=O)C[C@H]1C[C@@]2(C(=O)OC)C(=C[C@H](C(C)(C)C)O[C@@H]2C)N(Cc2ccc3c(c2)OCO3)C1=O`, for which the inhibition was -0.27% (inactive).

Regarding `C#CCCN([C@H](C(=O)OC)C(C)C)S(=O)(=O)c1ccc(F)cc1Br`, the inhibition was 2.16% (inactive). On to `Cc1cc(NS(=O)(=O)c2ccc(NC(=O)CSc3nnc(SCc4ccc(F)cc4)s3)cc2)nc(C)n1`, for which the inhibition is 43.9% (active). For the compound `CC1CCN(S(=O)(=O)c2nnc(NC(=O)COc3ccccc3F)s2)CC1`, the inhibition was 8.39% (inactive).

For the compound `CCCC1=Nc2cc(C(=O)NCc3ccco3)ccc2Sc2ccccc21`, the inhibition was 2.23% (inactive). For `O=C(NC(=S)Nc1ccccc1C(=O)O)c1ccc(-c2ccc(Br)cc2)o1`, the inhibition was 69.5% (active). In the case of `Cc1cc2c(nc1C)CCCN2C`, the inhibition is -0.74% (inactive). In the case of `Cc1ccccc1S(=O)(=O)NC(=O)C1(C)CCN1C(=O)C1(c2ccc(Cl)cc2)CC1` (stereo unspecified), the inhibition was 33.6% (inactive). Regarding `CCCCc1ccc(S(=O)(=O)NC(=O)C2(C)CCN2C(=O)c2ccccc2)cc1` (stereo unspecified), the inhibition is 32.5% (inactive). In the case of `CSC1=NN(c2ccccc2)CN(c2ccccc2)N1C`, the inhibition is 0.22% (inactive). As for `CSc1ccc(Oc2cccc3c2S(=O)(=O)N([C@H](C)c2ccccc2)C[C@@H](COCc2ccccc2)O3)cc1C`, the inhibition is 5.63% (inactive).

Regarding `O=C(C1CCN(S(=O)(=O)c2ccccc2)CC1)N1CCN(C2CCCCC2)CC1`, the inhibition is 2.76% (inactive).

As to `CCCCN1C(=O)C(=O)N(CC(=O)Nc2cccc(C(C)=O)c2)C1=O`, the inhibition was 4.35% (inactive).

As to `COC(=O)c1ccccc1-n1cc(COC(=O)NCCc2ccccc2)nn1`, the inhibition was 1.18% (inactive).

Consider `COc1ccc(-n2c(SCC(=O)Nc3ccccc3-c3ccccc3)nnc2-c2cccnc2)cc1`, for which the inhibition was 0.96% (inactive). `CC(C)(C)CC(=O)Nc1nc(C(N)Cc2ccc(C(F)(F)F)cc2)cs1` (stereo unspecified): the inhibition is 1.66% (inactive).

As to `COc1ccc(/C=C(/NC(=O)c2ccco2)C(=O)Nc2ccc(C(C)=O)cc2)cc1`, the inhibition was 1.57% (inactive).

Consider `COCC(=O)N[C@@H]1C[C@@H]2O[C@@H](CO)CC[C@@H]2O[C@@H]1CCc1ccc(-c2ccccc2)cc1`, for which the inhibition is -0.99% (inactive). With `CCOc1cc(C(=O)Nc2ccc(S(=O)(=O)Nc3cnc4ccccc4n3)cc2)cc(OCC)c1OCC`, the inhibition was 66.1% (active). Consider `CC1(C(=O)NS(=O)(=O)c2cccs2)CCN1C(=O)Cc1ccc(-c2ccccc2)cc1` (stereo unspecified), for which the inhibition is 40.2% (active). For `Cc1ccc(Cn2cc(COC(=O)N(C)Cc3ccccc3)nn2)cc1`, the inhibition was 0.63% (inactive). As for `O=C(CSCc1ccc([N+](=O)[O-])cc1)NCCSCc1ccccc1`, the inhibition was -2.49% (inactive).

In the case of `COC(=O)c1c(-c2ccc(OC)cc2)c2c(c3c4ccccc4n(S(=O)(=O)c4ccc(C)cc4)c13)C(=O)N(C)C2`, the inhibition was 14.9% (inactive). With `CCOC(=O)[C@]12CCCCC/C=C\1N(Cc1ccc(OC)cc1)C(=O)[C@H]2CC(=O)NCCCN1CCCC1=O`, the inhibition is 0.52% (inactive). For the compound `O=C(NS(=O)(=O)c1cccs1)[C@H]1O[C@@H](n2ccc(=O)[nH]c2=O)[C@H](O)[C@@H]1O`, the inhibition was 1.16% (inactive). As for `Cc1ccc2nc(N3C(=O)C(O)=C(C(=O)c4ccco4)C3c3cccc(O)c3)sc2c1` (stereo unspecified), the inhibition was 72.6% (active). As for `COc1cc(/C=C/C(=O)OCC(=O)NC(=O)NCc2ccccc2)ccc1OCC#N`, the inhibition is -3.56% (inactive).

As to `CCOC(=O)C1Nc2ccc(C(F)(F)F)cc2C2C=CCC12` (stereo unspecified), the inhibition was 60.5% (active). Turning to `CC[C@H](NC(=O)[C@H](Cc1ccccc1)NC(=O)[C@H]1O[C@@H](n2cnc3c(=O)[nH]c(N)nc32)[C@H](O)[C@@H]1O)c1ccccc1`, the inhibition was 14.3% (inactive). With `O=[N+]([O-])c1cc(S(=O)(=O)Nc2cccc(Cl)c2)ccc1N=Nc1c(O)[nH]c2ccccc12`, the inhibition was 8.1% (inactive). As to `Cc1ccc(S(=O)(=O)N2[C@@H](c3cccc4ccccc34)C(C(=O)O)=C[C@H]2C(C)(C)C)cc1`, the inhibition was 50.6% (active). Take `COc1ccc(C(CNC(=O)c2cccc(S(=O)(=O)Nc3ccccc3Cl)c2)N2CCOCC2)cc1` (stereo unspecified): the inhibition was 46.8% (active). As for `C=CCNc1nc(N)c(C(=C(C#N)C#N)c2ccccc2)s1`, the inhibition is 35.8% (active). Turning to `O=C1CC(c2ccccc2)=NN1c1ccc([N+](=O)[O-])cc1`, the inhibition is 45.5% (active). `N#Cc1ccccc1OC[C@@H](O)CN1CCC(C(O)(c2ccccc2)c2ccccc2)CC1`: the inhibition is 2.31% (inactive). On to `COc1ccccc1C(=O)NC(CCSC)C(=O)NNC(=O)c1ccccc1C` (stereo unspecified), for which the inhibition was -5.48% (inactive). As for `O=S1(=O)c2c(NCc3ccco3)cccc2Oc2ccccc2CN1Cc1cn(Cc2cccc(C(F)(F)F)c2)nn1`, the figure is 13.6% (inactive); as for `Cc1ccc(C)c2c1cc(C)c1nnc(SCC(=O)Nc3cccc(C(=O)O)c3)n12`, 2.06% (inactive). Turning to `CC(C)(C)C(c1nc2ccccc2[nH]1)n1c(Cc2csc3ccccc23)nc2ccccc21` (stereo unspecified), the inhibition is 6.22% (inactive). Regarding `CC[C@@H](C)[C@H](NC(=O)CCc1c(C)c2cc3c4c(oc3c(C)c2oc1=O)CCCC4)C(=O)O`, the inhibition was 36.8% (active).

Regarding `CN[C@H]1C[C@H]2c3[nH]c4c(-c5ccccc5)cccc4c3CCN2C(=O)[C@H]1[C@H](C)O`, the inhibition was 1.12% (inactive).

Turning to `O=C(CSc1nnc(-c2cccc(Cl)c2)n1Cc1ccco1)Nc1ccc(OCc2ccccc2)cc1`, the inhibition is 8.04% (inactive). As for `O=C(O)C1CCCN1S(=O)(=O)c1ccc(Br)cc1` (stereo unspecified), the inhibition is -0.5% (inactive). Consider `COc1ccc(C2=CN(Cc3ccccc3)C(c3ccc(OC)cc3)CC2=O)cc1` (stereo unspecified), for which the inhibition is 2.54% (inactive). Regarding `Cc1cc(=O)[nH]c(SCC(=O)Nc2ccc(Cl)cc2C)n1`, the inhibition was 4.47% (inactive).

As to `CCCNC(=O)C1CC(=O)N(c2ccc(OCc3ccccc3)cc2)C1` (stereo unspecified), the inhibition was 1.21% (inactive). On to `CC(C)CNc1cccc2c1S(=O)(=O)N[C@H](CC(C)C)CO2`, for which the inhibition was -1.29% (inactive).

Turning to `Cc1ccc2nc(CN(C)C(=O)[C@@H](Cc3ccccc3)NC(=O)[C@H]3O[C@@H](n4ccc(=O)[nH]c4=O)[C@H](O)[C@@H]3O)[nH]c2c1`, the inhibition is 0.21% (inactive). `COc1cccc(CNCCc2c[nH]c3ccccc23)c1OCc1ccccc1F`: the inhibition is 4.43% (inactive). In the case of `Cc1cc(C(=O)NN=C/C=C/c2ccco2)n[nH]1`, the inhibition was 12% (inactive). For `CSc1ccc(CN(C)CC(=O)NCc2ccc(F)cc2)cc1`, the inhibition was -7.36% (inactive).

Turning to `C[C@H]1[C@H](c2ccccc2)Oc2cc(Br)ccc2S(=O)(=O)N1Cc1cccc(F)c1`, the inhibition was 3.74% (inactive). As for `COC(=O)c1cccc(Cn2ccc3ccc(-c4ccc5ccn(C(=O)c6ccccc6C)c5c4)cc32)c1`, the inhibition is 10.1% (inactive).

Consider `COc1ccc(-c2cc3ccc(OCc4nn[nH]n4)cc3oc2=O)cc1`, for which the inhibition was 44.7% (active). For `O=C(CSc1nnc(-c2ccccc2)n1Cc1ccco1)Nc1ccccc1-c1ccccc1`, the inhibition is 5.56% (inactive). For the compound `C/C(=N/NC(=O)c1cc(Cl)ccc1O)C12CC3CC(CC(C3)C1)C2`, the inhibition is 14.9% (inactive). Next, `CC(C)[C@H](NC(=O)OCc1ccccc1)C(=O)OCc1ccccc1`: -7.02% (inactive); `CC1(C(=O)NS(=O)(=O)c2ccccc2)CCN1C(=O)Cc1ccc(-c2ccccc2)cc1` (stereo unspecified): 41.7% (active); `O=C(Nc1ccc(F)cc1)N1CCCC(c2nc3c(nnn3Cc3ccccc3Cl)c(=O)[nH]2)C1` (stereo unspecified): 0.69% (inactive). On to `O=C(c1c[nH]c2ccccc12)N1CCC(Oc2cccnc2)CC1`, for which the inhibition was 0.25% (inactive). Take `CO/N=C(\C(=O)N[C@@H]1C(=O)N2C(C(=O)O)=C(COC(C)=O)CS[C@H]12)c1csc(N)n1` (stereo in doubt): the inhibition is 31% (inactive) and 22.6% (inactive) and 37.5% (active). Regarding `O=C(Nc1nnc(-c2ccccc2F)s1)c1ccccc1F`, the inhibition is 0.79% (inactive). For `O=C(CCn1nnc2ccccc2c1=O)N[C@@H](Cc1c[nH]c2ccccc12)C(=O)O`, the inhibition is 2.19% (inactive).

`COc1ccc(CN2C(CC(=O)Nc3cccnc3)c3ccc(C(F)(F)F)cc3S2(=O)=O)cc1` (stereo unspecified): the inhibition is 1.65% (inactive).

A word on the inhibition: it is the drop in the measured response relative to a control, in per cent.
